Screens as filed in PubChem BioAssay.
GDH-TPI inh: GDH-TPI coupling enzyme inhibitors, primary screen, artefact control for M. tuberculosis FBA inhibitor project, biochemical, absorbance, full deck; GDH-TPI coupled enzyme counterscreen, NADH absorbance; inhibition, % at 4.8 µM; hit rate 1.2% among 360,000; AID 588335, 2011; in the data active = inhibition above about 30%;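 note: 0% = DMSO wells and 100% = wells lacking the enzyme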
Mtb FBA inh: Mtb FBA enzyme inhibitors, primary screen, biochemical, fluorescence, strain H37Rv | hit rate 2.3% among 360,000 | inhibition, % at 1 µM | purified M. tuberculosis FBA, fluorescence read-out | Fructose-bisphosphate aldolase (Mycobacterium tuberculosis (strain ATCC 25618 / H37Rv)), … | AID 588726, 2011; in the data active = inhibition above about 27%;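 note: 0% = vehicle and 100% = reference inhibitor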
Target sequence (P9WQA3 whole entry, looked up): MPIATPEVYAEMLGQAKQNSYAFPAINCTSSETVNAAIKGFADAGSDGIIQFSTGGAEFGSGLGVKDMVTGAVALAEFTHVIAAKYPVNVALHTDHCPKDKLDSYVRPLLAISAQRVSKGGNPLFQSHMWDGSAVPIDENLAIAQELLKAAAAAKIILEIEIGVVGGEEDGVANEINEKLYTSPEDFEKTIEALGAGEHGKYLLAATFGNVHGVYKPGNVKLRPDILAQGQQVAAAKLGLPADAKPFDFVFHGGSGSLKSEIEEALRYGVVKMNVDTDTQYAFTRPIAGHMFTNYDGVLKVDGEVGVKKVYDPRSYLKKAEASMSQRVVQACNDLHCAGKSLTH
Rv3671c inh: Rv3671c serine protease inhibitors, primary screen, biochemical, fluorescence polarization, M. tuberculosis H37Rv | AID 2606, 2010 | inhibition, % at 5.96 µM | hit rate 0.048% among 320,000; in the data active = inhibition above about 38%;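 note: extracellular domain of Rv3671c used as enzyme; 0% = enzyme with DMSO and 100% = no enzyme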
UGM FP inh: M. tuberculosis UGM enzyme inhibitors, primary screen, biochemical, fluorescence polarization, single point; hit rate 0.06% among 320,000; purified UGM, fluorescence polarization probe displacement; inhibition, % at 10 µM; AID 504406, 2011; UDP-galactopyranose mutase (Mycobacterium tuberculosis (strain ATCC 25618 / H37Rv)), …; in the data active = inhibition above about 10%, passing the limit was not always enough
* hit, by the source's call; · = not tested or not shown; + = active, no number. Shown are actives, neighbours in structure and some others; about 3.5% of the full set was active somewhere.

SMILES	GDH-TPI inh	Mtb FBA inh	Rv3671c inh	UGM FP inh
O=C(N/N=C/c1ccc2c(c1)OCO2)c1cc(-c2ccncc2)nc2ccccc12	23.0	-6.7	-18.9	1.5
CCN1CCN(C(=O)c2cc3c(s2)-c2c(C)cccc2OC3)CC1	12.9	+	4.2	1.6
CCn1cc(/C=C(\NC(=O)c2ccc(OC)c(OC)c2)C(=O)N2CCN(C)CC2)c2ccccc21	26.7	-1.8	-5.4	1.4
O=C(N/N=C/c1ccc([N+](=O)[O-])cc1)c1cc(C2CC2)[nH]n1	34.9*	-0.9	-3.0	-0.4
COc1ccc(-c2n[nH]c(=S)n2-c2cc(OC)ccc2OC)cc1	0.5	0.6	5.4	2.1
CN(C)c1ccc(C2CC(=O)C=C(Nc3ccccc3N)C2)cc1 (stereo unspecified)	24.4	2.1	-8.1	0.4
CS(=O)(=O)c1ccc(C(=O)OCc2nnc(-c3ccc(Cl)cc3)o2)cc1[N+](=O)[O-]	2.5	86.7*	-10.4	-2.7
N=c1c(C(=O)NC2CCCC2)cc2c(=O)n3ccccc3nc2n1CCN1CCOCC1	12.0	176.3*	6.9	1.8
N#Cc1c(-c2cccnc2)cc(-c2ccccc2)nc1N	8.9	+	3.2	-3.2
Cc1ccc(NS(=O)(=O)c2ccc(C)c(C(=O)NCC(c3ccccc3)N(C)C)c2)cc1 (stereo unspecified)	1.1	-1.7	-4.7	7.4
CCOc1cc(S(=O)(=O)NCCc2cccc(C)c2)c(OCC)cc1-n1cnnn1	-0.9	40.5*	5.6	-1.2
COc1ccccc1C(=O)N/C(=C\c1cn(C)c2ccccc12)C(=O)NCCCN1CCOCC1	36.2*	-2.0	-6.9	0.9
Cc1c(O)c(=O)c2ccccc2n1C	25.4	149.9*	7.5	0.7
O=C(NCc1ccccc1Cl)c1ccc(CSc2nc3ccncc3[nH]2)cc1	-1.4	149.7*	-3.3	2.0
C[C@H](CO)N1C[C@H](C)[C@@H](CN(C)S(=O)(=O)c2ccccc2)Oc2c(NC(=O)CCC(F)(F)F)cccc2C1=O	5.9	0.4	-5.4	0.6
Cc1noc(C)c1COC(=O)c1cc2c(C)nn(-c3ccc(F)cc3)c2s1	4.6	3.1	5.9	1.2
O=C1ON(Cc2ccccc2)C(c2ccccc2)N1c1ccccc1 (stereo unspecified)	6.0	1.3	·	·
CSc1cccc(-c2nnc(NC(=O)c3cccc(N4C(=O)CCC4=O)c3)o2)c1	-0.7	-0.2	7.2	·
Cc1cc(-c2nc3cccnc3s2)ccc1NS(=O)(=O)c1cccs1	41.9*	+	6.1	0.7
CCOC(=O)N1CCc2c(sc3nc4n(c(=O)c23)N=C(C)CS4)C1	30.9*	10.3	-3.3	-0.1
Cn1c(/C=N/Nc2nc3ccccc3[nH]2)nc2ccccc21	9.1	3.4	-2.8	1.1
Clc1ccc2c(c1)-c1ccccc1C1=NCCN12	20.0	51.5*	·	·
O=C(O)c1cccc(N2C(=O)c3ccc(Oc4ccc(Cl)cc4)cc3C2=O)c1	-2.6	3.0	-6.9	-2.8
COc1ccc(/C=N\NC(=O)/C(=C\Nc2nccc(C)n2)NC(=O)c2ccccc2)cc1	63.0*	-0.1	7.0	0.3
COc1ccc(/C=N/Nc2nc(=O)[nH]nc2C)cc1[N+](=O)[O-]	37.9*	0.6	-11.8	4.5
SMILES	GDH-TPI inh	Mtb FBA inh	Rv3671c inh	UGM FP inh
COc1ccc(C(=O)c2oc3ccccc3c2NC(C)=O)cc1	32.9*	-0.3	-19.4	1.0
CCc1ccc(/C=N/NC(=O)c2cc(C)on2)s1	32.5*	-2.2	-3.1	-2.5
CC(C)CN(C(=O)COC(=O)c1cccc2ccccc12)c1c(N)n(Cc2ccccc2)c(=O)[nH]c1=O	11.7	0.3	-9.5	-1.8
Cc1ccc(NC(=O)c2cnccn2)nc1	-0.3	-1.7	·	1.3
COc1ccc(S(=O)(=O)N2CCC(C(=O)NCCc3ccccc3)CC2)cc1	5.5	0.4	-11.1	1.1
O=C(NCCCn1ccnc1)C1CCCN(S(=O)(=O)c2ccc(F)cc2)C1 (stereo unspecified)	8.4	-0.4	-7.0	1.0
Cc1ccc(C(=O)NCC(c2ccc(F)cc2)N2CCOCC2)cc1 (stereo unspecified)	-13.9	-1.6	-21.6	0.2
COc1cc(SC)ccc1C(=O)N1CCN(S(=O)(=O)/C=C/c2ccccc2)CC1	3.5	3.0	3.6	·
CN1c2ccccc2-c2nc3ccccc3n2C1c1ccncc1 (stereo unspecified)	20.1	11.7	3.5	2.8
CC(C)CNc1oc(-c2ccc(F)cc2)nc1C#N	13.9	127.9*	8.3	0.7
CNc1ncc(Cc2ccccc2)s1	1.9	-3.2	1.2	0.8
CCOC(=O)N1CCN(C(=O)c2cc3c(s2)-c2c(C)cccc2OC3)CC1	20.7	143.4*	-3.1	2.3
CN(C)c1nc(N)c([N+](=O)[O-])c(NCCO)n1	50.6*	-1.9	-2.8	-2.0
